Inconclusive results are not listed. Activity calls are given as the source filed them. Calls come from the whole dose curve; as a rule, active = well fitted cell-killing curve with a large enough effect; inconclusive = small, poorly fitted or top-dose-only effect, or effect the other way; inactive = flat fitted curve, though single readings scatter.
Experiments:
Experiment in all cases: Primary qHTS to identify gynecologic anti-cancer compounds using libraries of approved drugs and bioactive compounds (AID 1345084); note: nearly all actives have a fitted effect of over 55% in size
C33A = settings: Gynecologic cancer cell panel viability, ATPlite luminescence, 48 h; series mostly up to 57.5 µM
Procedure, shortened: (§1)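 Luminescence from the ATPlite ATP-monitoring reagent indicates viable cell number; lower signal means cytotoxicity. Cells received compound 16 h after seeding and were exposed for 48 h across five concentrations.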

CAOV3 = settings: Gynecologic cancer cell panel viability, ATPlite luminescence, 48 h; series mostly up to 57.5 µM
Procedure, shortened: as §1

CASKI = settings: Gynecologic cancer cell panel viability, ATPlite luminescence, 48 h; series mostly up to 57.5 µM
Procedure, shortened: as §1

Es-2 = settings: Gynecologic cancer cell panel viability, ATPlite luminescence, 48 h; series mostly up to 57.5 µM
Procedure, shortened: as §1

HeLa = settings: Gynecologic cancer cell panel viability, ATPlite luminescence, 48 h; series mostly up to 57.5 µM
Procedure, shortened: as §1

Hek293T = settings: Gynecologic cancer cell panel viability, ATPlite luminescence, 48 h, control line for the selectivity index; series mostly up to 57.5 µM
Procedure, shortened: as §1

JEG-3 = settings: Gynecologic cancer cell panel viability, ATPlite luminescence, 48 h; series mostly up to 57.5 µM
Procedure, shortened: as §1

OV90 = settings: Gynecologic cancer cell panel viability, ATPlite luminescence, 48 h; series mostly up to 57.5 µM
Procedure, shortened: as §1

PA-1 = settings: Gynecologic cancer cell panel viability, ATPlite luminescence, 48 h; series mostly up to 57.5 µM
Procedure, shortened: as §1

SKOV3 = settings: Gynecologic cancer cell panel viability, ATPlite luminescence, 48 h; series mostly up to 57.5 µM
Procedure, shortened: as §1

Tov-21-G = settings: Gynecologic cancer cell panel viability, ATPlite luminescence, 48 h; series mostly up to 57.5 µM
Procedure, shortened: as §1

Tov112D = settings: Gynecologic cancer cell panel viability, ATPlite luminescence, 48 h; series mostly up to 57.5 µM
Procedure, shortened: as §1
% is set by controls: 0 for no effect and ±100 for the full control effect.

C/C(=C\CCC(C)CCO)C(=O)O[C@@H]1[C@@H](O)[C@H](OC2OC=C(C(=O)O)C3CCC(C)(O)C23)O[C@H](CO)[C@H]1O (stereo partly specified)
inactive: Potency (C33A) | Potency (CAOV3) | Potency (CASKI) | Potency (Es-2) | Potency (HeLa) | Potency (Hek293T) | Potency (JEG-3) | Potency (OV90) | Potency (PA-1) | Potency (SKOV3) | Potency (Tov-21-G) | Potency (Tov112D)

CCCOC(c1cc2nccc(C(=O)O)c2[nH]1)c1ccccc1Cl (stereo unspecified)
inactive: Potency (C33A) | Potency (CAOV3) | Potency (CASKI) | Potency (Es-2) | Potency (HeLa) | Potency (Hek293T) | Potency (JEG-3) | Potency (OV90) | Potency (PA-1) | Potency (SKOV3) | Potency (Tov-21-G) | Potency (Tov112D)

O=C1CSc2ccccc2N1Cc1cccc(C(F)(F)F)c1
inactive: Potency (C33A) | Potency (CAOV3) | Potency (CASKI) | Potency (Es-2) | Potency (HeLa) | Potency (Hek293T) | Potency (JEG-3) | Potency (OV90) | Potency (PA-1) | Potency (SKOV3) | Potency (Tov-21-G) | Potency (Tov112D)

O=C(O)CC(=O)OC[C@H]1O[C@@H](Oc2ccc3c(c2)OC[C@H]2c4cc5c(cc4O[C@@H]32)OCO5)[C@H](O)[C@@H](O)[C@@H]1O
inactive: Potency (C33A) | Potency (CAOV3) | Potency (CASKI) | Potency (Es-2) | Potency (HeLa) | Potency (Hek293T) | Potency (JEG-3) | Potency (OV90) | Potency (PA-1) | Potency (SKOV3) | Potency (Tov-21-G) | Potency (Tov112D)

OC[C@H]1O[C@@H](OCCc2ccc(O)cc2)[C@H](O[C@@H]2OC[C@](O)(CO)[C@H]2O)[C@@H](O)[C@@H]1O
inactive: Potency (C33A) | Potency (CAOV3) | Potency (CASKI) | Potency (Es-2) | Potency (HeLa) | Potency (Hek293T) | Potency (JEG-3) | Potency (OV90) | Potency (PA-1) | Potency (SKOV3) | Potency (Tov-21-G) | Potency (Tov112D)

CC(/C=C/C1=CC2=CC(=O)C(C)(O)C(O)C2=CO1)=C\C(C)CCO (stereo unspecified)
inactive: Potency (C33A) | Potency (CAOV3) | Potency (CASKI) | Potency (Es-2) | Potency (HeLa) | Potency (Hek293T) | Potency (JEG-3) | Potency (OV90) | Potency (PA-1) | Potency (SKOV3) | Potency (Tov-21-G) | Potency (Tov112D)

O=C(Nc1ccccc1-c1cn2c(CN3CCNCC3)csc2n1)c1ccc2ccccc2n1
inactive: Potency (C33A) | Potency (CAOV3) | Potency (CASKI) | Potency (Es-2) | Potency (HeLa) | Potency (Hek293T) | Potency (JEG-3) | Potency (OV90) | Potency (PA-1) | Potency (SKOV3) | Potency (Tov-21-G) | Potency (Tov112D)

CCCN1CCN(c2ccc(C(=O)NC3(C(=O)NCC#N)CCCCC3)cc2)CC1
inactive: Potency (C33A) | Potency (CAOV3) | Potency (CASKI) | Potency (Es-2) | Potency (HeLa) | Potency (Hek293T) | Potency (JEG-3) | Potency (OV90) | Potency (PA-1) | Potency (SKOV3) | Potency (Tov-21-G) | Potency (Tov112D)

CN[C@@H]1[C@H](O[C@H]2[C@H](O[C@@H]3[C@@H](O)[C@H](O)[C@@H](N=C(N)N)[C@H](O)[C@H]3N=C(N)N)O[C@@H](C)[C@]2(O)C=O)O[C@@H](CO)[C@H](O)[C@H]1O
inactive: Potency (C33A) | Potency (CAOV3) | Potency (CASKI) | Potency (Es-2) | Potency (HeLa) | Potency (Hek293T) | Potency (JEG-3) | Potency (OV90) | Potency (PA-1) | Potency (SKOV3) | Potency (Tov-21-G) | Potency (Tov112D)

CC1OC(OC2C(C)OC(OC3C(OC(=O)C45CCC(C)(C)CC4C4=CCC6C7(C)CCC(OC8OC(C(=O)O)C(O)C(O)C8OC8OC(CO)C(O)C(OC9OC(C)C(O)C(O)C9O)C8O)C(C)(CO)C7CCC6(C)C4(C)CC5)OC(CO)C(O)C3O)C(O)C2O)C(O)C(O)C1O (stereo unspecified)
inactive: activity change, negative = cytotoxicity (C33A) 1.01% [at 6.55 µM] | activity change, negative = cytotoxicity (CAOV3) 6.9% [at 6.55 µM] | activity change, negative = cytotoxicity (CASKI) 16.9% [at 6.55 µM] | activity change, negative = cytotoxicity (Es-2) 0.662% [at 6.55 µM] | activity change, negative = cytotoxicity (HeLa) 5.48% [at 6.55 µM] | activity change, negative = cytotoxicity (Hek293T) -2.51% [at 6.55 µM] | activity change, negative = cytotoxicity (JEG-3) 4.23% [at 6.55 µM] | activity change, negative = cytotoxicity (OV90) 11.5% [at 6.55 µM] | activity change, negative = cytotoxicity (PA-1) 0.842% [at 6.55 µM] | activity change, negative = cytotoxicity (SKOV3) 0% [at 6.55 µM] | activity change, negative = cytotoxicity (Tov-21-G) 2.91% [at 6.55 µM] | activity change, negative = cytotoxicity (Tov112D) 13.7% [at 6.55 µM]

C[C@@H]1CN(Cc2ccccc2)C[C@H]1c1nc2c(cnn2C2CCOCC2)c(=O)[nH]1
inactive: Potency (C33A) | Potency (CAOV3) | Potency (CASKI) | Potency (Es-2) | Potency (HeLa) | Potency (Hek293T) | Potency (JEG-3) | Potency (OV90) | Potency (PA-1) | Potency (SKOV3) | Potency (Tov-21-G) | Potency (Tov112D)

CC1CC(C(O)C(C)(C)O)OC2CC3(C)C4(C)CCC5C(C)(C)C(=O)CCC5(C)C4CCC3(O)C12O (stereo unspecified)
inactive: Potency (C33A) | Potency (CAOV3) | Potency (CASKI) | Potency (Es-2) | Potency (HeLa) | Potency (Hek293T) | Potency (JEG-3) | Potency (OV90) | Potency (PA-1) | Potency (SKOV3) | Potency (Tov-21-G) | Potency (Tov112D)

Cc1cc(=O)oc2c(C=O)c(O)ccc12
inactive: Potency (C33A) | Potency (CAOV3) | Potency (CASKI) | Potency (Es-2) | Potency (HeLa) | Potency (Hek293T) | Potency (JEG-3) | Potency (OV90) | Potency (PA-1) | Potency (SKOV3) | Potency (Tov-21-G) | Potency (Tov112D)

From PubChem BioAssay (NCATS)
